According to PubChem BioAssay AID463173 (ICCB-Longwood Screening Facility, Harvard Medical School, 2010):
In all, about 52,000 compounds went through this assay and about 4,300 (8.3%) were called active. No stated cut-off is given here; in the data, active means survival mostly below about 52% (no sharp cut-off); inactive means mostly above about 56%. This excerpt belongs to a sample that is enriched for actives.

These compounds were tested on DeltatarO mutant (assay: S. aureus survival, RN4220 and DeltatarO strains – OD600, teichoic acid synthesis inhibitors, primary screen (AID 463173)). Details: S. aureus RN4220 wild type/DeltatarO growth, OD600, 18 h, stronger effect = lower value, screened at 18.75 µg/mL (by protocol).
In the case of `CC1CCc2onc(C(=O)N3CCN(c4cccc(Cl)c4)CC3)c2C1` (stereo not given), the survival is reported as 69% (inactive).
`CCNC(=O)NC1(C(=O)N2CCC(Cc3ccccc3)CC2)CCCCC1` was tested, and the survival was 87% (inactive).
In the case of `COc1cccc(CNC(=O)c2ccc(-c3nc(CS(=O)(=O)c4ccccc4)c(C)o3)cc2)c1`, the survival is reported as 72% (inactive).
`Cc1ccc(Cn2c(=O)n(-c3cccc(C(F)(F)F)c3)c(=O)c3c(C)c(C)sc32)c(C)c1` was tested, and the survival was 97% (inactive).
For `Cc1ccc(CSc2ncc(Cl)c(C(=O)Oc3ccc(F)cc3)n2)cc1`, the survival was 77% (inactive).
`COc1cccc(NC(=O)c2c(C)nn(-c3cccc(C)c3)c2-n2cccc2)c1` was tested, and the survival was 8% (active).
`COCCn1c(C)cc(O)c(C(c2cccc(F)c2)N2CCN(c3ccccc3)CC2)c1=O` (stereo not given) was tested, and the survival was 93% (inactive).
`COc1cc(OC)c(N(C)C(=O)CSc2c3c(nc4ccc(Cl)cc24)CCCC3)cc1Cl` was tested, and the survival was 33% (active).
With `CC(=O)Nc1cc(-c2ccc(Cl)cc2)[nH]n1` the survival was 106% (inactive).
With `Oc1ccccc1-c1nc2cnccn2c1Nc1ccc(Cl)cc1` the survival was 15% (active).
With `CCC(C)NC(=O)c1cn(CC)c2ccc(S(=O)(=O)N3CCCCC3)cc2c1=O` (stereo not given) the survival was 84% (inactive).
`Cc1cc(C)cc(OCC(=O)NCCN2CCOCC2)c1` was tested, and the survival was 67% (inactive).
In the case of `CCc1cccc(NC(=O)C2CCCN(S(=O)(=O)c3cccs3)C2)c1` (stereo not given), the survival is reported as 80% (inactive).
`Cc1nc2c(C(=O)NCc3ccccc3)cnn2c(C)c1Cc1ccc(F)cc1` was tested, and the survival was 83% (inactive).
In the case of `COc1ccc(CCN2C(=O)CN(C3CCCCCC3)C(=O)C2c2ccc(Cl)cc2)cc1OC` (stereo not given), the survival is reported as 81% (inactive).
In the case of `CCN1/C(=C2\C(=O)N(c3ccc(Cl)cc3)N=C2C)C=Cc2ccccc21`, the survival is reported as 68% (inactive).
`O=C(Nc1cccc(Cl)c1)C(Cc1ccccc1)n1cccc1` (stereo not given) was tested, and the survival was 11% (active).
`CN(Cc1ccccc1)c1ccc(-c2nc(-c3ccco3)no2)cc1[N+](=O)[O-]` was tested, and the survival was 52% (inactive).
`COc1ccc(/C=C\c2onc(C)c2S(=O)(=O)N2CCC(C(=O)Nc3cccc(OC)c3)CC2)cc1` was tested, and the survival was 97% (inactive).
For `CN(C)c1ccc(/C=C(\C#N)c2nc(-c3ccc(Cl)c(Cl)c3)cs2)cc1`, the survival was 76% (inactive).
With `O=C(Nc1ccc(C(F)(F)F)cc1)C1CCC(CNS(=O)(=O)c2cccc3nsnc23)CC1` (stereo not given) the survival was 49% (inactive).
In the case of `CCOc1ccc(N(CC)S(=O)(=O)N2CCCC(C(=O)Nc3ccc(NC(C)=O)cc3)C2)cc1` (stereo not given), the survival is reported as 84% (inactive).
With `Cc1nc2c(C(=O)NCCc3ccc(Cl)cc3)c[nH]n2c(=O)c1Cc1ccccc1F` the survival was -12% (active).
With `Cc1ccc2c(=O)cc(C(=O)Nc3nc4ccc(Cl)cc4s3)oc2c1C` the survival was 39% (active).
With `O=C(Nc1nnc(S(=O)(=O)N2CCOCC2)s1)c1cccc(F)c1` the survival was 80% (inactive).
`CCC1CN(C(=O)N2CCC(C(=O)N3CCN(c4cccc(C)c4C)CC3)CC2)c2ccccc2O1` (stereo not given) was tested, and the survival was 62% (inactive).
For `CCCOc1ccc(-c2nc3ccc(Br)cc3c(=O)o2)cc1`, the survival was 81% (inactive).
For `CCOc1ccc(/C=C/c2nc(C#N)c(NCc3ccc(OC)cc3)o2)cc1`, the survival was 68% (inactive).
`COc1ccc(-c2cc(C(F)(F)F)nc(SCCC(=O)Nc3cccc(OC)c3)n2)cc1` was tested, and the survival was 69% (inactive).
For `CCN(c1ccc(C)cc1C)S(=O)(=O)c1nnc(NC(=O)c2ccc(F)cc2)s1`, the survival was 14% (active).
`CCOc1ccc(-n2nc3ccc(NC(=O)Cc4ccccc4)cc3n2)cc1` was tested, and the survival was 74% (inactive).
For `COc1ccc(OC)c(-c2cc(C(=O)NCCc3ccccc3)c3c(-c4ccc(C)cc4)[nH]nc3n2)c1`, the survival was 67% (inactive).
In the case of `Cc1ccc2nc(Nc3ccc(Br)cc3)nc(-c3ccccc3)c2c1`, the survival is reported as 35% (active).
With `CCc1cccc(NC(=O)CCS(=O)(=O)c2cc(Br)cc3c2N(C(C)=O)CC3)c1` the survival was 144% (inactive).
In the case of `O=C1CN(C(=O)c2c(F)cccc2Cl)C(c2ccc(F)cc2)c2cc(Br)ccc2N1` (stereo not given), the survival is reported as 42% (active).
With `O=C(c1ccc2c(c1)OCCO2)C1CCCCC1` the survival was 83% (inactive).
With `CCOC(=O)c1ccc(CSc2nnc3cc(C)c4ccccc4n23)cc1` the survival was 95% (inactive).
In the case of `Cc1cc(Nc2cc(Cl)ccc2C)n2nc(Cc3ccccc3)nc2n1`, the survival is reported as 50% (inactive).
With `CCOC(=O)c1noc2nc(C)n(Cc3cccc(C#N)c3)c(=O)c12` the survival was 87% (inactive).
For `O=C1c2ccccc2C(=O)N1COc1cccc2cccnc12`, the survival was 97% (inactive).
With `CCc1c(C)sc(NC(=O)c2cc(-c3cccc(Cl)c3)on2)c1C#N` the survival was 69% (inactive).
`CC(C)CCNC(=O)Nc1ccc2c(c1)N(Cc1ccccc1)C(=O)c1ccccc1S2` was tested, and the survival was 79% (inactive).
`CCOc1ccc(C(=O)Nc2ccc(NC(=O)c3ccccc3)cc2)cc1Br` was tested, and the survival was 85% (inactive).
`O=S(=O)(Nc1ccc2nc[nH]c2c1)c1ccccc1` was tested, and the survival was 95% (inactive).
In the case of `CN1C(=O)CSC1=Nc1cccc(C(=O)O)c1`, the survival is reported as 89% (inactive).
`CCc1cccc(CC)c1-n1nnc2c(sc3nc(C)cc(C)c32)c1=O` was tested, and the survival was 83% (inactive).
With `COc1ccc(Cl)cc1NC(=O)c1c(NCc2ccc(C)o2)sc2c1CCC(C)C2` (stereo not given) the survival was 81% (inactive).
`COc1ccc(-n2cnc3cc(C(=O)NC4CCCCCC4)ccc32)cc1` was tested, and the survival was 117% (inactive).
In the case of `CCCCSCCCNC(=O)C1CCN(Cc2nc(-c3cccc(Br)c3)oc2C)CC1`, the survival is reported as 68% (inactive).
`NS(=O)(=O)c1ccc(CCNC(=O)C2CCN(c3ncnc4c3nc3n4CCCCC3)CC2)cc1` was tested, and the survival was 83% (inactive).
In the case of `CCCc1nnc(NC(=O)c2cc(=O)c3cc(Cl)ccc3o2)s1`, the survival is reported as 43% (active).
`CCCCCn1c(=O)[nH]c2cc(C(=O)NCc3ccc(Cl)cc3)ccc2c1=O` was tested, and the survival was 71% (inactive).
With `O=C1c2[nH]nc(-c3ccccc3O)c2C(c2cccc(OCc3ccccc3)c2)N1CCO` (stereo not given) the survival was 67% (inactive).
For `Cc1cccc(C(=O)N2CCc3cc(CNC(=O)c4cc5ccccc5[nH]4)ccc32)c1`, the survival was 81% (inactive).
In the case of `CCN(CC)CCn1c(-c2ccccc2)csc1=Nc1ccccc1`, the survival is reported as 42% (active).
With `Cc1ccc(NC(=O)c2c(NC(=O)C(F)(F)F)sc3c2CCCCC3)cc1` the survival was -5% (active).
For `COc1ccc2nc(SCC(=O)NC3CCCCC3C)c(C#N)cc2c1` (stereo not given), the survival was 89% (inactive).
`O=C(NCc1ccccc1)C(=O)NCC(c1ccco1)S(=O)(=O)c1ccccc1` (stereo not given) was tested, and the survival was 76% (inactive).
For `CCn1nc(-c2ccccc2)c(-c2ccccc2)c(C(=O)Nc2ccc(S(N)(=O)=O)cc2)c1=O`, the survival was 66% (inactive).
For `CCc1ccccc1N(C)C(=O)Cn1cnc2sc(C)c(S(=O)(=O)N3CCC(C)CC3)c2c1=O`, the survival was 71% (inactive).
For `COCCNc1cc(N2CCN(C3CCCCC3)CC2)c2noc3c2c1C(=O)c1ccccc1-3`, the survival was 57% (inactive).
For `CS(=O)(=O)n1c(=O)sc2ccccc21`, the survival was 99% (inactive).
With `CCOc1ccccc1NS(=O)(=O)c1ccc(N2CCCCS2(=O)=O)cc1` the survival was 97% (inactive).
With `Nc1cc(=O)[nH]c(=S)n1-c1ccccc1` the survival was 99% (inactive).
With `O=C(NCc1ccc2c(c1)CCN2C(=O)c1ccccc1)c1ccccc1` the survival was 79% (inactive).
In the case of `O=C(Nc1cccc(-n2cnnn2)c1)c1ccccc1`, the survival is reported as 95% (inactive).
In the case of `COc1ccc(-n2c3c(cc(-c4nc(-c5ccc(Cl)cc5)cs4)c2=O)C(=O)CC(C)(C)C3)cc1`, the survival is reported as 140% (inactive).
In the case of `Cc1ccc(-n2ncc3c(N4CCN(Cc5ccccc5)CC4)ncnc32)cc1Cl`, the survival is reported as 87% (inactive).
In the case of `Cc1cc(C)cc(NC(=O)N2CCN(c3cc(-c4noc(C)n4)ccc3C)CC2)c1`, the survival is reported as 87% (inactive).
For `COc1ccc(-c2cn3nc(N4CCC(C(=O)Nc5cccc(OC)c5)CC4)sc3n2)cc1`, the survival was 94% (inactive).
`CCOc1ccc(C2Nc3c(C)cccc3-c3cc(C)nn32)cc1` (stereo not given) was tested, and the survival was 0% (active).
`CC(C)C(c1nnnn1C(C)(C)C)N(Cc1cc2cc3c(cc2[nH]c1=O)OCCO3)C1CCCCC1` (stereo not given) was tested, and the survival was 109% (inactive).
In the case of `COC(=O)c1ccccc1NC(=O)c1oc2ccc3c(c2c1C)C(=O)CC(C)(C)O3`, the survival is reported as 80% (inactive).
With `COc1ccc(-c2nn3c(-c4ccccc4C)nnc3c3ccccc23)cc1` the survival was 2% (active).
For `Nc1n[nH]c2c1C1(CCCC1)Cc1ccccc1-2`, the survival was 100% (inactive).
In the case of `COc1cc(C(=O)N2CCC(c3nc4ccccc4o3)CC2)cc(OC)c1OC`, the survival is reported as 91% (inactive).
With `Cc1ccc(CN(Cc2ccco2)C(=O)c2cccc(C)c2)cc1` the survival was 68% (inactive).
`Cc1ccc(Cl)cc1N1CCN(C(=O)c2ccc3c(Cl)c4c(nc3c2)CCCC4)CC1` was tested, and the survival was 31% (active).
With `CCc1ccc(NC(=O)C(=O)NCCc2csc(-c3ccc(C(F)(F)F)cc3)n2)cc1` the survival was 99% (inactive).
In the case of `Cc1c(NC(=O)c2cc(-c3cccc(Cl)c3)on2)c(=O)n(-c2ccccc2)n1C`, the survival is reported as 55% (inactive).
`CCCCCCSc1nc(N)c2c3c(sc2n1)CCCC3C` (stereo not given) was tested, and the survival was -7% (active).
`COCCN1C(=O)c2[nH]nc(-c3ccccc3O)c2C1c1ccc(OCc2ccccc2)c(OC)c1` (stereo not given) was tested, and the survival was 13% (active).
In the case of `COc1cc2c(=O)n(Cc3ccccc3Cl)c(=O)n(CC(=O)Nc3ccc(C)c(C)c3)c2cc1OC`, the survival is reported as 83% (inactive).
For `COCc1cc(C)nc2sc3c(=O)n(-c4cc(C)ccc4C)nnc3c12`, the survival was 87% (inactive).
With `CCOC(=O)c1c(NC(=O)c2cc(-c3ccc(Cl)cc3)on2)sc(C)c1C` the survival was 68% (inactive).
`Cc1ccc(-c2ccc(C#N)c(=O)n2CC(=O)N2CCNC(=O)C2(C)C)cc1` was tested, and the survival was 88% (inactive).
With `Oc1ccc(NCc2ccc(OCc3ccccc3Cl)cc2)cc1` the survival was 35% (active).
For `CCOc1ccc(-n2c(SCC(=O)N3CCCCCC3)nc3c([nH]c4ccccc43)c2=O)cc1`, the survival was 106% (inactive).
For `CCN(CC)c1ccc(-c2nc(-c3ccncc3)no2)cc1[N+](=O)[O-]`, the survival was 79% (inactive).
In the case of `Cc1ccccc1-c1nc(CN2CCCC(C(=O)NCc3ccc(Cl)cc3)C2)c(C)o1` (stereo not given), the survival is reported as 61% (inactive).
